Experimental data taken from PubChem BioAssay AID651813 (National Center for Advancing Translational Sciences (NCATS), 2012).
The whole screen tested about 2,100 compounds, of which about 1,100 (52%) were called active. Inconclusive results (about 27%) are left out. The call rests on the fitted dose curve; in most records, active means well fitted inhibition curve with a large enough effect; inconclusive means small, poorly fitted or top-dose-only effect; inactive means no such curve, though single readings can be large or run the other way. So high a share suggests a set chosen from earlier hits. The list shows a part of the results.

What follows are compounds tested against DNA dC->dU-editing enzyme APOBEC-3G (Homo sapiens) (UniProt Q9HC16) (assay: qHTS for inhibitors of Vif-A3G interactions: Cherry picks counterscreen). Details: HeLa A3G-eYFP + Vif (tagged APOBEC3G with the HIV-1 protein that degrades it), eYFP fluorescence, 24 h.
Outline: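 HeLa cells stably expressing A3G-eYFP and Vif were treated for 24 h at 37 deg C with compounds at several concentrations; yellow fluorescence (Ex 488 nm, Em 500-530 nm) read by Acumen Explorer, MG132 as positive control.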
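Further: hits raise yellow fluorescence by blocking Vif-driven A3G-eYFP degradation; nearly all actives have a fitted effect of over 70% in size.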
Potency means the concentration at half of the fitted maximal effect.
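Wherever max response is given: max response given as percent of control signal.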

Sequence of DNA dC->dU-editing enzyme APOBEC-3G (Homo sapiens) (Q9HC16 whole entry, looked up): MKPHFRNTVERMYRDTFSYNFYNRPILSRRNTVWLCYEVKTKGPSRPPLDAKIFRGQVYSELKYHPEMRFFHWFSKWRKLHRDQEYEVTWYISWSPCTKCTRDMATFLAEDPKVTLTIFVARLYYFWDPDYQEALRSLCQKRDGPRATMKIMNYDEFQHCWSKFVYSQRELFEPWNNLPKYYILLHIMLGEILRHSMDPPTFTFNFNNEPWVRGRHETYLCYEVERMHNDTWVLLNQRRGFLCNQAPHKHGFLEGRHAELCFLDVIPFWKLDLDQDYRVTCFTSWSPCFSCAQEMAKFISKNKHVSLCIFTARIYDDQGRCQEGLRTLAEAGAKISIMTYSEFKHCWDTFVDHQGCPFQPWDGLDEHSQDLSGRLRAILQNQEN

SMILES | Potency | max response
Cn1c(=O)c2c(nc(NC3CCCC3)n2C)n(C)c1=O |  | -1.35% (inactive)
COc1cc2c(cc1OC)C1=CC(=O)C(=O)N1C(C)(C)C2 | 14 µM (active) | 
CC[n+]1c(/C=C/N(C)c2ccccc2)oc2ccc(F)cc21 | 14 µM (active) | 
COc1ccc(C(=O)c2ccc(OC)c(OC)c2OC)cc1 | 2.23 µM (active) | 
CC1CC(C)CN(CC(=O)c2c[nH]c3ccccc23)C1 (centres undefined) | 18.4 µM (active) | 
O=[N+]([O-])c1ccccc1S(=O)(=O)Nc1ccc(-c2ccc(N3CCOCC3)nn2)cc1 |  | 0.357% (inactive)
CCN1C/C(=C\c2cccc([N+](=O)[O-])c2)C(=O)/C(=C/c2cccc([N+](=O)[O-])c2)C1 | 11.2 µM (active) | 
CSc1nc(Sc2ccccc2Cl)c2ccccc2n1 |  | -6.36% (inactive)
CC(=O)Nc1ccc2c(c1)Cc1ccc(Cl)cc1-2 |  | -8.49% (inactive)
Nc1c(C(=O)Nc2nccs2)sc2nc(-c3cccs3)cc(C(F)(F)F)c12 | 7.9 µM (active) | 
CCOC(=O)CCSc1nc(C)cc(C(F)(F)F)c1C#N | 12.5 µM (active) | 
C=C(C)CNC(=S)N/N=C1\CCCCc2ccccc21 |  | -14.6% (inactive)
C=CCOc1c(Cl)cc(C(=S)N2CCCC2)cc1OCC | 15.8 µM (active) | 
CCOc1ccc(C(=O)COC(=O)Cc2n[nH]c(=O)c3ccccc23)cc1 | 15.8 µM (active) | 
O=c1[nH]c(NCc2ccco2)nnc1Cc1ccccc1Cl | 15.8 µM (active) | 
C=CCSc1nc2sc3c(c2c(=O)n1CC)CCC3 |  | -26.5% (inactive)
O=C(N/N=C/c1ccco1)c1cc(-c2ccncc2)nc2ccccc12 | 11.2 µM (active) | 
CN(C)c1ccc(/C=C/C=C/c2ccnc3ccccc23)cc1 | 4.61 µM (active) | 
COc1ccc(NC(=O)/C(C#N)=C\C=C\c2ccco2)cc1 | 14 µM (active) | 
COc1cc(/C=C2\COC/C(=C\c3cc(OC)c(OC)c(OC)c3)C2=O)cc(OC)c1OC | 3.14 µM (active) | 

SMILES | Potency | max response
CC(NC(=O)c1ccc(Nc2nc3ccccc3n3nnnc23)cc1)c1ccccc1 (centres undefined) | 20.6 µM (active) | 
CC(=O)Nc1ccc(NC(=O)C/C(C)=N/NC(N)=S)cc1 |  | 2.45% (inactive)
COc1cc(/C=C2/SC(=S)N(Cc3ccccc3)C2=O)cc(Cl)c1O | 2.23 µM (active) | 
Cc1cc(N2CCN(C)CC2)ccc1NC(=O)c1c2c(nc3ccccc13)CCN(Cc1ccccc1)C2 |  | 4.5% (inactive)
COc1ccc2oc(-c3ccccc3[N+](=O)[O-])cc(=O)c2c1 | 5.59 µM (active) | 
COc1ccc(/C=C2\CN(Cc3ccccc3)C/C(=C\c3ccc(OC)c(O)c3)C2=O)cc1O | 6.27 µM (active) | 
CC(=O)Nc1ccc(-c2ccnc3c2CC(C)(C(=O)NCc2ccco2)O3)cc1 (centres undefined) | 7.04 µM (active) | 
Cc1c(C(=O)C(=O)N2CC=C(c3ccccc3)CC2)c2ccccc2n1C | 7.04 µM (active) | 
COc1cc2c(cc1OC)CN(C(=O)c1ccc3nc[nH]c3c1)CC2 | 14 µM (active) | 
COc1cc(/C=C2\SC(=Nc3cccnc3)NC2=O)cc(OC)c1OC |  | -29.3% (inactive)
O=C(Cn1cnc2c(cnn2-c2ccc(F)cc2)c1=O)NCc1ccco1 | 17.7 µM (active) | 
CN(C)c1ccc(C2C=C(c3ccc(Cl)cc3OC(F)F)Nc3ncnn32)cc1 (centres undefined) | 15.8 µM (active) | 
O=C1CC(c2ccccc2F)c2cc3c(cc2N1)CCC3 (centres undefined) | 2.8 µM (active) | 
CCCN1CCc2c(sc(NC(=O)c3ccc(S(=O)(=O)N(C)c4ccccc4)cc3)c2C(=O)NC)C1 | 18.4 µM (active) | 
COc1ccc(CNCC(=O)Nc2ccccc2-n2cccc2)cc1 | 9.94 µM (active) | 
Oc1sc(C=Nc2ccccc2)c2ccccc12 | 18.4 µM (active) | 
CCOc1ccccc1Nc1nnc(-c2cc3cc(OC)ccc3oc2=O)s1 | 5.17 µM (active) | 
Cc1cc(N(C)C)c(C)cc1/C=C/c1ccnc2ccccc12 | 10.3 µM (active) | 
CCOC(=O)c1cc2n(c1/N=C/N(C)C)-c1ccccc1C2=O | 16.4 µM (active) | 
Cc1sc2ncnc(SCC(=O)NC(C)(C)C)c2c1C |  | -17.9% (inactive)

SMILES | Potency | max response
COC(=O)c1sccc1NC(=S)Nc1cc(C)cc(C)c1 |  | 5.75% (inactive)
CN(C)c1ccc(/C=C/c2cc[n+](C)cc2)cc1 | 12.5 µM (active) | 
O=C(N=c1ccn(-c2nc3ccccc3nc2NS(=O)(=O)c2ccccc2)cc1)c1cccs1 |  | 0.295% (inactive)
COc1cc(/C=C(/C#N)c2nc3ccccc3[nH]2)ccc1OCC(=O)Nc1ccccc1C(C)C | 13 µM (active) | 
COC(=O)c1ccc(Cl)cc1NC(=O)N1CC=C(c2c[nH]c3ccccc23)CC1 | 23.1 µM (active) | 
COC(=O)c1ccc(NC(=O)CC2Nc3cc(C)c(C)cc3NC2=O)cc1 (centres undefined) | 20.6 µM (active) | 
COC(=O)C1CCC(=O)N1C(c1ccc(OC)cc1)c1cc(OC)c(OC)c(OC)c1 (centres undefined) | 0.559 µM (active) | 
CC(=O)c1cccc(-c2ccnc3c2CC(C(=O)NCc2ccco2)O3)c1 (centres undefined) | 1.58 µM (active) | 
CN(C)c1ccc(/C=C/c2cc(N(C)C)nc3ccccc23)cc1 | 6.51 µM (active) | 
Cn1c(=S)c2[nH]c(SCCN3CCCC3)nc2n(C)c1=O |  | 14.3% (inactive)
COC(=O)/C(=C\Nc1ccc(Cl)cc1Cl)NC(=O)c1ccc(OC)cc1 | 1.98 µM (active) | 
CCCn1nc(C(=O)N2CC(=O)Nc3ccccc32)c2ccccc2c1=O | 7.04 µM (active) | 
CC1(C(=O)NCc2cccs2)Cc2c(-c3ccc(C(N)=O)cc3)ccnc2O1 (centres undefined) | 9.94 µM (active) | 
O=[N+]([O-])c1ccc(N/N=C/c2c[nH]c3ccccc23)c(S(=O)(=O)Nc2ccc(Cl)cc2)c1 | 23.1 µM (active) | 
O=c1[nH]c2ccccc2n2c(C(F)(F)F)nnc12 | 20.6 µM (active) | 
CC1C/C(=N\NC(N)=S)c2cc(Cl)ccc2S1 (centres undefined) |  | -16.7% (inactive)
O=c1c[n+]([O-])c2ccccc2n1OCc1c(F)cccc1F | 19.8 µM (active) | 
COc1ccc2c(c1)/C(=C/c1cc(OC)c(OC)c(OC)c1)C(=O)N2 | 3.53 µM (active) | 
CCN(CC)c1ccc(/C=C/c2cccc[n+]2C)c(OC)c1 | 7.04 µM (active) | 
